Reference: publication PMC7819943, “Rice protein-binding microarrays: a tool to detect cis-acting elements near promoter regions in rice”
Whole data set: some 39,000 sequences, median “fluorescence intensity (a.u.)” near 4,300, cut for the highest 2% near 39,000. The sample as a whole holds a higher share of the highest values than the screen did.

target: T1, OsSMF1 (Oryza sativa, UniProt Q6ZLB0 1-436); test: protein-binding microarray (RPBM); PBS, 2% BSA, 51.3 ng/ul salmon testes DNA, 50 uM zinc acetate, 200 nM TF, 25 C, 1 h; high values mean tight binding; details: protein: recombinant; tags: N-terminal polyhistidine and DsRed monomer fusion (pET32a); chain copies: 2; label: CyDye5-dUTP incorporated in the synthesized complementary strand; 3' TTTTT single-stranded linker to array surface; dsDNA, one strand shown
T1 sequence: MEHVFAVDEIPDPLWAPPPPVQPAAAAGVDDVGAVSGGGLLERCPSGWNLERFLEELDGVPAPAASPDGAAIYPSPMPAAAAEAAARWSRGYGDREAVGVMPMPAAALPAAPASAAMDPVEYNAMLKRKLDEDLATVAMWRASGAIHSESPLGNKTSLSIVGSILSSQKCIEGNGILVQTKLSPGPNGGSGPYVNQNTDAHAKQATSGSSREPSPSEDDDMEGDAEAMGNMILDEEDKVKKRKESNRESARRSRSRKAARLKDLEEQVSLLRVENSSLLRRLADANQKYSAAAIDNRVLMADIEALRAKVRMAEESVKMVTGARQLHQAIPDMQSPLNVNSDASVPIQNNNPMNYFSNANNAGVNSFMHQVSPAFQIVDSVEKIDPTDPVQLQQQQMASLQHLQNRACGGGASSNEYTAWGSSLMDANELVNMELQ
Method in brief: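 Binding signal is reported as fluorescence intensity per feature (arbitrary units) from an Axon 4000B scanner. Incubation used 200 nM of each Ni–NTA-purified, N-terminally polyhistidine- and DsRed-fused transcription factor from E. coli BL21-CodonPlus on a double-stranded custom Agilent array for 1 h at 25 °C, with 50 µM zinc acetate in the buffer, followed by washing.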

Sequence	binding signal
CTATTGCAAATTGCAATGCTGTATATGCACTTCATTAGAACGGAGTCACCTAGTGCAG	54100 fluorescence intensity (a.u.)
GCCGGCGACGCTGCCGCCGTCACCACTACCGCTGCCGCGGCGGAGTCACCTAGTGCAG	4140 fluorescence intensity (a.u.)
GCGTGGGGCGCCGGTGGCGGAGGGTGGGGACGACAACCAGCGGAGTCACCTAGTGCAG	65500 fluorescence intensity (a.u.)
TGCGAGGTGGTGGTGATTGCTTCGTCGGCTGTTGATTTCTCGGAGTCACCTAGTGCAG	3300 fluorescence intensity (a.u.)
CTGACGACCCGGATCAACCATTGGCAGCAGCTCCTGTACACGGAGTCACCTAGTGCAG	3580 fluorescence intensity (a.u.)
ACCGAGTCCACGGAGCAGTGAGAGAGCCAGGCAGCCAGTGCGGAGTCACCTAGTGCAG	3960 fluorescence intensity (a.u.)
ATAGCCCAACTCGAATCAATCCACGTCTCCACCGTTCATCCGGAGTCACCTAGTGCAG	3360 fluorescence intensity (a.u.)
GCGCCACCTATAAAACGCCCGCGCGCCCCGCGCCGCCTCCCGGAGTCACCTAGTGCAG	40300 fluorescence intensity (a.u.)
CTCAAAGCATTATAAAACTTGCTGGCTTTGTCCCCTTCATCGGAGTCACCTAGTGCAG	3250 fluorescence intensity (a.u.)
CGCCCACCTATCTTACCACTGACACATTGGCCCCACCACCCGGAGTCACCTAGTGCAG	4120 fluorescence intensity (a.u.)
TTGTCCCTATAATAATATGTCACTCAAAATTGCTAATAAACGGAGTCACCTAGTGCAG	3400 fluorescence intensity (a.u.)
CTAGTTTACATCTGCAATGTCATGATTTATTTATGGAATACGGAGTCACCTAGTGCAG	19500 fluorescence intensity (a.u.)
TTTCTCCACGTCAGCGAAACCACCTATATATATACTGCCACGGAGTCACCTAGTGCAG	14300 fluorescence intensity (a.u.)
ATCAAAATGGCAACAAAAGGGAGTCCAAAGTGAAAATTTTCGGAGTCACCTAGTGCAG	36100 fluorescence intensity (a.u.)
AAATCAGGAAATGAAAAGCTAGGGTTTTAGGTATTGTAATCGGAGTCACCTAGTGCAG	40800 fluorescence intensity (a.u.)
GGGCCCCACAACCACCCCATAAATAAAGCAACACAACAACCGGAGTCACCTAGTGCAG	53000 fluorescence intensity (a.u.)
CCCACATGTCGGTCCAATTCTCCCTCCAGCCACTCCCGACCGGAGTCACCTAGTGCAG	3220 fluorescence intensity (a.u.)
ATCTTGATATCTGCAACATAAAATGTAACATCAGATTTAACGGAGTCACCTAGTGCAG	39500 fluorescence intensity (a.u.)
CCTCCTTTTCTTCTCCACGTATACAATCAGTCTAGTTGGACGGAGTCACCTAGTGCAG	5040 fluorescence intensity (a.u.)
ATTGAAAATTTTGTTTGAGTGCACATCGTGTGCATTTTATCGGAGTCACCTAGTGCAG	8920 fluorescence intensity (a.u.)
TGGTAGGGAAGCAGGTGGAAGGAGGACAGGAAGGCCCAATCGGAGTCACCTAGTGCAG	34000 fluorescence intensity (a.u.)
AAGTCCGATTCGTGAGTCACAGATGTTGACTCGCCGAAAACGGAGTCACCTAGTGCAG	5350 fluorescence intensity (a.u.)

Sequence	binding signal
CACAACTACGTAGACGGGCGTTTGCGGCCGAAAATTTGACCGGAGTCACCTAGTGCAG	3730 fluorescence intensity (a.u.)
AGATGGGAAATAAAGGGTGGTGACATGGCACACTGACATGCGGAGTCACCTAGTGCAG	10800 fluorescence intensity (a.u.)
TGGCGGTTTGGAAGGCGGTTTTGGCTGACGTGGCGTCTACCGGAGTCACCTAGTGCAG	43800 fluorescence intensity (a.u.)
TGCATAAGGATAATCCGGTCGTCAGCAAACAATGCATTCACGGAGTCACCTAGTGCAG	3450 fluorescence intensity (a.u.)
CAGCCGGGCCCACGTGTCAGTGAGTGCGTGACGCGTCAGCCGGAGTCACCTAGTGCAG	15200 fluorescence intensity (a.u.)
ATAATAGCACATGTGGATATCTGTAGAATTCATTTCGTGTCGGAGTCACCTAGTGCAG	3550 fluorescence intensity (a.u.)
GCTTGCTGCTGCTGCTGCTGATAGTTTAGCTTGAGAGAGCCGGAGTCACCTAGTGCAG	22700 fluorescence intensity (a.u.)
TGCAAGCAGCAAGCGTGTCACTACGTTTACATGACATGCACGGAGTCACCTAGTGCAG	47600 fluorescence intensity (a.u.)
ATGTTTGAGCATGCAGCAAAGACAGATCTAACACTCAAGCCGGAGTCACCTAGTGCAG	3970 fluorescence intensity (a.u.)
CCCTTCGTCGACACGCACCCCTGACCTCATATTTTCGCTTCGGAGTCACCTAGTGCAG	5650 fluorescence intensity (a.u.)
TTGCTGCAGTTCTCGTATGCTTCCTAGTACTATCTGCGTTCGGAGTCACCTAGTGCAG	3230 fluorescence intensity (a.u.)
GAGGGGATGACGGTGGTCTCGGCAGCGGATGACGGCGGCGCGGAGTCACCTAGTGCAG	4490 fluorescence intensity (a.u.)
TCCAAGAAAGAAAGGAGAATTATCCGGCAGTTTCAGAGGTCGGAGTCACCTAGTGCAG	22200 fluorescence intensity (a.u.)
GGTGTGTGTATGTGTTTATATGGTGAGTGTACACACGTTGCGGAGTCACCTAGTGCAG	3150 fluorescence intensity (a.u.)
ACGAGCCCACGAGGTTGATGACGACGAAGCCGAAGAGTTGCGGAGTCACCTAGTGCAG	4660 fluorescence intensity (a.u.)
CTGCCTCCTGTTCGCGCTCCACGCCACCACTGCCGACGAGCGGAGTCACCTAGTGCAG	4300 fluorescence intensity (a.u.)
ATCTGCTTTGTGAGGCACATGAAGCTGGAGATATCTGTCACGGAGTCACCTAGTGCAG	4740 fluorescence intensity (a.u.)
GTCTAGCTAGTGCAATTAGAGTAACCTATATATCACACAACGGAGTCACCTAGTGCAG	52200 fluorescence intensity (a.u.)
ATTCTTGCTACCTATAATTGCAACATGACAGAGTGTTAAGCGGAGTCACCTAGTGCAG	3480 fluorescence intensity (a.u.)
GATGGCTATCTGCCCGGGCAAAGTGTACCCTTTTACTGTTCGGAGTCACCTAGTGCAG	30800 fluorescence intensity (a.u.)
CAATCCCACCTCGCGCGATGACTCCGCACCCGCCCCACCTCGGAGTCACCTAGTGCAG	7260 fluorescence intensity (a.u.)
GTAACGTACGACCGTTGTCATCGTAGACGCTTCCCGGATTCGGAGTCACCTAGTGCAG	45700 fluorescence intensity (a.u.)
